Source: PubChem BioAssay (EPA / NIEHS)
“And” between values parts separate entries of the source, which are not always exact repeats. Equal entries are not always repeated. Some structures have more than one record in an assay (separate samples or runs), and their calls can disagree. The source made the active and inactive calls. The calls were made as follows: active = hit-call score of the fitted dose curve at least 0.9, where 1 is the maximum; inactive = score below 0.9.

Tests used:
[1] = IUF_NPC2c_oligodendrocyte_migration_120hr: Leibniz Research Institute for Environmental Medicine (IUF) 120-hour Neural Progenitor Cell Migration Assay for Oligodendrocyte Migration (NPC2c) (AID 2284297);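 also: O4-positive oligodendrocyte migration distance divided by radial glia migration distance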
In short: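 Exposure runs 5 days from differentiation onset at 37C, seven concentrations plus solvent control, DMSO at most 0.1%, applied to primary hNPC spheres on laminin. After fixation, O4 immunostaining gives oligodendrocyte distance from the sphere core, relative to radial glia migration.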

[2] = IUF_NPC2a_radial_glia_migration_120hr: Leibniz Research Institute for Environmental Medicine (IUF) 120-hour Neural Progenitor Cell Migration Assay for Radial Glia Migration (NPC2a) (AID 2284298)
In short: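 Migration distance in um, sphere core edge to migration-area edge, derived by nuclei-density algorithm from Hoechst images after 120 h compound exposure. Primary hNPC spheres differentiated on poly-D-lysine/laminin in N2 medium, 37C; medium half-replaced day 3.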

[3] = IUF_NPC2a_radial_glia_migration_72hr: Leibniz Research Institute for Environmental Medicine (IUF) 72-hour Neural Progenitor Cell Migration Assay for Radial Glia Migration (NPC2a) (AID 2284299)
In short: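 Primary hNPC spheres, fetal brain GW 16-19, on PDL/laminin; DMEM/F12 3:1 + 1% N2. Compound dosed day 0, 7 conc. + SC, half-medium refresh day 3. 72 h brightfield, migration distance core-to-front (um), 4 directions averaged.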

[4] = IUF_NPC2b_neuronal_migration_120hr: Leibniz Research Institute for Environmental Medicine (IUF) 120-hour Neural Progenitor Cell Migration Assay for Neuron Migration (NPC2b) (AID 2284300)
In short: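 TUBB3-positive neurons are imaged after 120 h of differentiation, and their mean distance from the sphere edge is normalised to radial glia migration. Single 0.3 mm fetal hNPC spheres on poly-D-lysine/laminin received 7 compound concentrations, ≤0.1% DMSO, refreshed at day 3.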

[5] = read-out: Epidermal growth factor receptor (EGFR), EGFR (gene 1956); test: BSK_BE3C_EGFR: BioMAP Diversity Plus: BE3C Assay for Epidermal growth factor receptor (EGFR) Biomarker Activity (AID 2284281); conditions: primary human bronchial epithelial cells
In short: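 Human primary bronchial epithelial cells (BE3C system) dosed with chemicals; EGFR measured by ELISA at 24 h, fitted in the positive direction relative to DMSO. Cytotoxicity tracked in parallel cultures by SRB total-protein staining.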

[6] = read-out: KRT18 (gene 3875); test: BSK_BE3C_Keratin818: BioMAP Diversity Plus: BE3C Assay for Keratin 818 Biomarker Activity (AID 2284282); conditions: primary human bronchial epithelial cells
In short: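 Chemicals are added to human lung bronchial epithelial primary cells (BE3C system) and incubated 24 h. Keratin 8/18 is then measured by ELISA, with parallel SRB total-protein staining gauging overt cytotoxicity.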

[7] = read-out: Matrix Metallopeptidase 9 (MMP9), MMP9 (gene 4318); test: BSK_BE3C_MMP9: BioMAP Diversity Plus: BE3C Assay for Matrix Metallopeptidase 9 (MMP9) Biomarker Activity (AID 2284283); conditions: primary human bronchial epithelial cells
In short: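 MMP9 is measured by ELISA after a 24 h compound exposure of primary human bronchial epithelial cultures. Parallel SRB staining gives overt cytotoxicity. Values fitted in the positive direction against DMSO.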

[8] = read-out: Plasminogen activator inhibitor-1 (PAI1), SERPINE1 (gene 5054); test: BSK_CASM3C_PAI1: BioMAP Diversity Plus: CASM3C Assay for Plasminogen activator inhibitor-1 (PAI1) Biomarker Activity (AID 2284284); conditions: primary human coronary artery smooth muscle cells;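 also: PAI-1 protein level measured by ELISA 24 h after dosing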
[9] = read-out: Monocyte Chemoattractant Protein-1 (MCP1), CCL2 (gene 6347); test: BSK_hDFCGF_MCP1: BioMAP Diversity Plus: hDFCGF Assay for Monocyte Chemoattractant Protein-1 (MCP1) Biomarker Activity (AID 2284285); conditions: primary human foreskin fibroblasts
In short: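 Human foreskin fibroblasts (hDFCGF system) were exposed to compound and secreted MCP-1 was measured by ELISA after 24 hours. Activity was fitted relative to DMSO. Cytotoxicity was checked by SRB total-protein staining in parallel cultures.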

[10] = read-out: Vascular cell adhesion molecule 1 (VCAM1), VCAM1 (gene 7412); test: BSK_IMphg_VCAM1: BioMAP Diversity Plus: IMphg Assay for Vascular cell adhesion molecule 1 (VCAM1) Biomarker Activity (AID 2284286); conditions: primary human endothelial cells with macrophages
In short: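 Human venular endothelial cells co-cultured with macrophages; VCAM-1 quantified by ELISA 24 h after dosing, fitted in the positive direction against DMSO. Cytotoxicity was checked in parallel cultures by SRB total-protein staining (0.1% SRB after 10% TCA fixation, 560 nm).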

[11] = read-out: Intercellular Adhesion Molecule 1 (ICAM1), ICAM1 (gene 3383); test: BSK_hDFCGF_ICAM1: BioMAP Diversity Plus: hDFCGF Assay for Intercellular Adhesion Molecule 1 (ICAM1) Biomarker Activity (AID 2284287); conditions: primary human foreskin fibroblasts
In short: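 Primary human foreskin fibroblasts (hDFCGF system) dosed with chemical; ICAM-1 quantified by ELISA at 24 h relative to DMSO. Parallel SRB total-protein staining to assess overt cytotoxicity.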

[12] = read-out: CD40, CD40 (gene 958); test: BSK_IMphg_CD40: BioMAP Diversity Plus: IMphg Assay for CD40 Biomarker Activity (AID 2284288); conditions: primary human endothelial cells with macrophages
In short: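 Venular endothelial cells co-cultured with macrophages (human primary), CD40 measured by ELISA 24 h after dosing. Positive-direction fit vs DMSO baseline; cytotoxicity tracked by SRB total-protein staining in parallel cultures.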

[13] = read-out: TIMP metallopeptidase inhibitor 2 (TIMP2), TIMP2 (gene 7077); test: BSK_hDFCGF_TIMP2: BioMAP Diversity Plus: hDFCGF Assay for TIMP metallopeptidase inhibitor 2 (TIMP2) Biomarker Activity (AID 2284289); conditions: primary human foreskin fibroblasts
In short: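 Primary human foreskin fibroblasts in the hDFCGF system, dosed for 24 h; TIMP-2 level measured by ELISA, fitted in the positive direction against DMSO; cytotoxicity checked in parallel by sulforhodamine B total protein staining.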

[14] = read-out: Interleukin-1 alpha (IL1a), IL1A (gene 3552); test: BSK_IMphg_IL1a: BioMAP Diversity Plus: IMphg Assay for Interleukin-1 alpha (IL1a) Biomarker Activity (AID 2284290); conditions: primary human endothelial cells with macrophages
In short: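 Human venular endothelial cells co-cultured with macrophages, IMphg system. IL-1α is measured by ELISA 24 h after dosing and fitted in the positive direction against DMSO. Cytotoxicity is assessed by SRB staining of parallel cultures.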

[15] = read-out: E-selectin (Homo sapiens) (UniProt P16581); test: BSK_IMphg_ESelectin: BioMAP Diversity Plus: IMphg Assay for Eselectin Biomarker Activity (AID 2284291); conditions: primary human endothelial cells with macrophages
In short: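 Human venular endothelial cell–macrophage co-culture, E-selectin measured by ELISA 24 h after chemical dosing. Signal fitted in the positive direction against DMSO as negative control and baseline.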

[16] = BSK_IMphg_SRB: Viability Assessment in the BioMAP Diversity Plus: IMphg Assay (AID 2284292); conditions: primary human endothelial cells with macrophages;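 also: measured one day after compound addition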
In short: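 Human venular endothelial cells with macrophages, 24 h after chemical dosing; total protein by 0.1% SRB staining after 10% TCA fixation, read at 560 nm. Positive-direction fitting versus DMSO baseline.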

[17] = read-out: Macrophage colony-stimulating factor (MCSF), CSF1 (gene 1435); test: BSK_IMphg_MCSF: BioMAP Diversity Plus: IMphg Assay for Macrophage colony-stimulating factor (MCSF) Biomarker Activity (AID 2284293); conditions: primary human endothelial cells with macrophages
In short: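 Co-culture of human venular endothelial cells and macrophages, 24 hours of chemical exposure. M-CSF quantified by ELISA, with parallel SRB total-protein staining for cytotoxicity; activity fitted relative to DMSO.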

[18] = read-out: Interleukin-10 (IL10), IL10 (gene 3586); test: BSK_IMphg_IL10: BioMAP Diversity Plus: IMphg Assay for Interleukin-10 (IL10) Biomarker Activity (AID 2284294); conditions: primary human endothelial cells with macrophages
In short: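 Human venular endothelial cells cocultured with macrophages, dosed 24 h; IL-10 measured by ELISA, activity relative to DMSO. Cytotoxicity assessed in parallel cultures by sulforhodamine B total-protein staining.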

[19] = BSK_IMphg_SRB.Mphg: Macrophage Viability Assessment in the BioMAP Diversity Plus: IMphg Assay (AID 2284295); conditions: primary human endothelial cells with macrophages
In short: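 Venular endothelial cells co-cultured with macrophages, read 24 h after dosing. Total protein measured by 0.1% SRB staining after 10% TCA fixation, absorbance at 560 nm. Fitted in positive direction against DMSO baseline.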

[20] = read-out: Thrombomodulin, THBD (gene 7056); test: BSK_LPS_Thrombomodulin: BioMAP Diversity Plus: LPS Assay for Thrombomodulin Biomarker Activity (AID 2284296); conditions: outcome: primary human HUVEC with PBMC unless noted
In short: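 Human umbilical vein endothelial cells co-cultured with PBMC and stimulated with LPS; cell-surface thrombomodulin measured by ELISA 24 hours after compound. Gain or loss versus DMSO; cytotoxicity checked by SRB staining in parallel cultures.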

Sequence of E-selectin (Homo sapiens) (P16581 whole entry, looked up): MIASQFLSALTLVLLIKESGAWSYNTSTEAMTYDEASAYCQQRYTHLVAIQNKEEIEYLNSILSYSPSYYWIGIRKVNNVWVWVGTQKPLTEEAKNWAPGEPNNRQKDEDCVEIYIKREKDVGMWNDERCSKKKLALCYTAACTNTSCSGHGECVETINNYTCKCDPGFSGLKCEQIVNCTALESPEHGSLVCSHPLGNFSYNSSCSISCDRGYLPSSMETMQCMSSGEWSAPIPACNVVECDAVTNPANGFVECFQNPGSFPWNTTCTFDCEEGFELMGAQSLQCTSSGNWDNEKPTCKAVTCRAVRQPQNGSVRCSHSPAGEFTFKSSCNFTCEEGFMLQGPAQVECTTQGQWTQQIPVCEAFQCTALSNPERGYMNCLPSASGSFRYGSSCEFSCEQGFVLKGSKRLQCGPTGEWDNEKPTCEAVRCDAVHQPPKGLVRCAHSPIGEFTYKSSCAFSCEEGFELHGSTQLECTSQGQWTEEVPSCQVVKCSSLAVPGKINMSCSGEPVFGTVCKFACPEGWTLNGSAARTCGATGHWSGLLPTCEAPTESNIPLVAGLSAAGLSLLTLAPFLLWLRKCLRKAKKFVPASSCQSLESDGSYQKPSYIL

Question: What does the source list for `CCOP(=S)(OCC)Oc1nc(Cl)c(Cl)cc1Cl`?
Answer: outcome [1]: inactive; outcome [2]: inactive; outcome [3]: inactive; outcome [4]: inactive

Question: Which AC50 [5] does the source give for `O=C(O)C(F)(F)C(F)(F)C(F)(F)C(F)(F)C(F)(F)C(F)(F)C(F)(F)C(F)(F)C(F)(F)C(F)(F)F` here?
Answer: The AC50 was 4.31 µM (active) and 2.34 µM (active).

Question: And the AC50 [6]?
Answer: Its AC50 is 4.21 µM (active) and 5.29 µM (active).

Question: And the AC50 [7]?
Answer: Its AC50 is 3.77 µM (active) and 3.33 µM (active).

Question: What about the outcome [8] of the same molecule?
Answer: The outcome was “inactive”.

Question: What about the AC50 [9] of the same molecule?
Answer: Its AC50 is 5.24 µM (active) and 5.63 µM (active).

Question: What about the outcome [10] of the same molecule?
Answer: The outcome was “inactive”.

Question: What about the AC50 [11] of the same molecule?
Answer: Its AC50 is 5.12 µM (active) and 5.47 µM (active).

Question: What about the outcome [12] of the same molecule?
Answer: Its outcome is “inactive”.

Question: And the AC50 [13]?
Answer: The AC50 was 6.09 µM (active) and 5.21 µM (active).

Question: And the outcome [14]?
Answer: Its outcome is “inactive”.

Question: And the outcome [15]?
Answer: The outcome was “inactive”.

Question: What about the outcome [16] of the same molecule?
Answer: Its outcome is “inactive”.

Question: What about the outcome [17] of the same molecule?
Answer: Its outcome is “inactive”.

Question: What about the outcome [18] of the same molecule?
Answer: The outcome was “inactive”.

Question: And the outcome [19]?
Answer: Its outcome is “inactive”.

Question: What about the outcome [20] of the same molecule?
Answer: The outcome was “inactive”.

Question: Which results are given for `O=C(O)C(F)(F)C(F)(F)C(F)(F)C(F)(F)C(F)(F)C(F)(F)F`?
Answer: outcome [5]: inactive; outcome [6]: inactive; AC50 [7]: 30 µM (active); outcome [7]: inactive; outcome [8]: inactive; outcome [9]: inactive; outcome [10]: inactive; outcome [11]: inactive; outcome [12]: inactive; outcome [13]: inactive; outcome [14]: inactive; outcome [15]: inactive; outcome [16]: inactive; outcome [17]: inactive; outcome [18]: inactive; outcome [19]: inactive; outcome [20]: inactive

Question: Which results are given for `COC(=O)Cc1ccccc1`?
Answer: outcome [5]: inactive; outcome [6]: inactive; outcome [7]: inactive; outcome [8]: inactive; outcome [9]: inactive; outcome [11]: inactive; outcome [13]: inactive; AC50 [20]: 2180 nM (active); outcome [20]: inactive [setting not given]

Question: With `COP(=O)(OC)O/C(=C\Cl)c1cc(Cl)c(Cl)cc1Cl` as the molecule, how does the AC50 [1] read?
Answer: Its AC50 is 603 nM (active).

Question: And the AC50 [2]?
Answer: Its AC50 is 638 nM (active).

Question: What about the AC50 [3] of the same molecule?
Answer: Its AC50 is 1030 nM (active).

Question: And the AC50 [4]?
Answer: Its AC50 is 785 nM (active).

Question: What does the source list for `O=C(O)CCC(F)(C(F)(F)F)C(F)(F)F`?
Answer: outcome [5]: inactive; outcome [6]: inactive; outcome [7]: inactive; outcome [8]: inactive; outcome [9]: inactive; outcome [10]: inactive; outcome [11]: inactive; outcome [12]: inactive; outcome [13]: inactive; outcome [14]: inactive; outcome [15]: inactive; outcome [16]: inactive; outcome [17]: inactive; outcome [18]: inactive; outcome [19]: inactive; outcome [20]: inactive

Question: With `CC(=O)OC(c1ccccc1)C(Cl)(Cl)Cl` (centres undefined) as the molecule, how does the outcome [5] read?
Answer: The outcome was “inactive”.

Question: And the outcome [6]?
Answer: Its outcome is “inactive”.

Question: And the outcome [7]?
Answer: Its outcome is “inactive”.

Question: What about the outcome [8] of the same molecule?
Answer: Its outcome is “inactive”.

Question: What about the outcome [9] of the same molecule?
Answer: Its outcome is “inactive”.

Question: What about the outcome [11] of the same molecule?
Answer: Its outcome is “inactive”.

Question: And the outcome [13]?
Answer: Its outcome is “inactive”.

Question: And the outcome [20]?
Answer: Its outcome is “inactive”.
